# Experimental data from the supplement of paper PMC10515830.
# Counter-ions that a name gives are not always drawn.
# Tests used:
# Settings in all cases: 10 µM; exposure time 6 h
# [1] = tested on: Danio rerio larvae (5 dpf); assay: difference in excitability vs DMSO (percentage points); higher = more excitable than DMSO
# Summary of the method: (§1)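 Library compounds were tested at 10 µM final in 100 µL egg water on wild-type 5 dpf zebrafish larvae in 96-well plates for 6 h, with 48 larvae per compound. After 3 h, plates at 28.5 ℃ were imaged every 6 s during a 3-h run of moving lines and 100 ms, 400Hz tones. Behaviours were quantified by Z-LaP Tracker and reported as the compound mean less the vehicle control mean, in percentage points.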
# [2] = tested on: Danio rerio larvae (5 dpf); assay: difference in startle response vs DMSO (percentage points); higher = stronger startle than DMSO
# Summary of the method: as §1
# [3] = tested on: Danio rerio larvae (5 dpf); assay: difference in activity during first hour vs DMSO (percentage points); higher = more activity than DMSO
# Summary of the method: as §1
# [4] = tested on: Danio rerio larvae (5 dpf); assay: difference in habituation to acoustic stimuli vs DMSO (percentage points); higher = more habituation than DMSO
# Summary of the method: as §1
# [5] = tested on: Danio rerio larvae (5 dpf); assay: difference in combined optomotor response to red, green and blue moving lines vs DMSO (percentage points); higher = stronger optomotor response than DMSO
# Summary of the method: as §1
SMILES,difference in excitability [1],difference in startle response [2],difference in activity during first hour [3],difference in habituation to acoustic stimuli [4],difference [5]
CCCNC(C)C(=O)Nc1c(C)csc1C(=O)OC (stereo not given) [Articaine (hydrochloride)],2.22,-2.43,5.22,0.219,-0.0299
O=C(NC[C@H]1CN(c2ccc(N3CCOCC3=O)cc2)C(=O)O1)c1ccc(Cl)s1 [Rivaroxaban],-1.52,-3.86,-2.47,-4.56,1.67
C[C@@H]1C[C@H]2[C@@H]3CCC4=CC(=O)C=C[C@]4(C)[C@@]3(Cl)[C@@H](O)C[C@]2(C)[C@@]1(OC(=O)c1ccco1)C(=O)CCl [Mometasone Furoate],11.9,0.167,1.33,0.89,3.46
CCCCC(=O)N(Cc1ccc(-c2ccccc2-c2nnn[nH]2)cc1)[C@H](C(=O)O)C(C)C [Valsartan],-0.389,4.11,2.08,-3.08,3.88
CO[C@H]1/C=C/O[C@@]2(C)Oc3c(C)c(O)c4c(c3C2=O)C2=NC3(CCN(CC(C)C)CC3)NC2=C(NC(=O)/C(C)=C\C=C\[C@H](C)[C@H](O)[C@@H](C)[C@@H](O)[C@@H](C)[C@H](OC(C)=O)[C@@H]1C)C4=O [Rifabutin],10.6,-5.26,2.31,3.31,3.55
O=NN(CCCl)C(=O)NCCCl [Carmustine],-3.21,2.25,1.68,0.0979,11.5
CC#C[C@]1(O)CC[C@H]2[C@@H]3CCC4=CC(=O)CCC4=C3[C@@H](c3ccc(N(C)C)cc3)C[C@@]21C [Mifepristone],10.2,-2.97,-9.36,0.759,4.72
CN(C)CCOC(c1ccccc1)c1ccccc1 [Diphenhydramine (hydrochloride)],-0.341,0.108,-10.6,-3.37,3.89
NS(=O)(=O)c1cc(Cl)c(Cl)c(S(N)(=O)=O)c1 [Dichlorphenamide],1.47,-2.89,-2.19,-4.78,-8.01
COc1ccc2c3c1O[C@H]1C[C@@H](O)C=C[C@@]31CCN(C)C2 [Galantamine],1.36,-0.28,15.8,-3.53,4.1
CCC(=O)O[C@]1(C(=O)CCl)[C@@H](C)C[C@H]2[C@@H]3C[C@H](F)C4=CC(=O)C=C[C@]4(C)[C@@]3(F)[C@@H](O)C[C@@]21C [Halobetasol Propionate],12.1,1.54,3.96,-4.09,3.99
N[C@@H]1CCCCN(c2c(F)cc3c(=O)c(C(=O)O)cn(C4CC4)c3c2Cl)C1 [Besifloxacin (hydrochloride)],13,0.0054,5.97,-5.08,0.455
COc1cccc(N2CCN(C3=Nc4c(F)cccc4[C@H](CC(=O)O)N3c3cc(C(F)(F)F)ccc3OC)CC2)c1 [Letermovir],9.24,-3.2,13.2,-5.75,-3.3
CC(C)(C)NCC(O)c1ccc(O)c(CO)c1 (stereo not given) [Salbutamol (hydrochloride)],7.67,-7.77,15.5,-0.991,4.05
CCOc1cc(CC(=O)N[C@@H](CC(C)C)c2ccccc2N2CCCCC2)ccc1C(=O)O [Repaglinide],2.26,7.77,14.4,0.755,1.85
CC(C)[C@H](N)C(=O)OCCOCn1cnc2c(=O)[nH]c(N)nc21 [L-Valacyclovir (hydrochloride)],6.67,6.55,5.61,-8.71,-5.74
CO[C@H]1C(=O)[C@]2(C)[C@@H](OC)C[C@H]3OC[C@@]3(OC(C)=O)[C@H]2[C@H](OC(=O)c2ccccc2)[C@]2(O)C[C@H](OC(=O)[C@H](O)[C@@H](NC(=O)OC(C)(C)C)c3ccccc3)C(C)=C1C2(C)C [Cabazitaxel],6.19,4.59,13.7,3.39,2.83
COC(=O)N[C@H](C(=O)N1CCC[C@H]1c1ncc(-c2ccc(-c3ccc(-c4cnc([C@@H]5CCCN5C(=O)[C@@H](NC(=O)OC)C(C)C)[nH]4)cc3)cc2)[nH]1)C(C)C [Daclatasvir],18.7,2.15,-4.26,0.308,-0.609
Cn1c(=O)c2c(ncn2C)n(C)c1=O [Caffeine],5.33,2.45,2.64,7.15,4.07
CCCN[C@H]1CCc2nc(N)sc2C1 [(S)-Pramipexole (hydrochloride)],6.47,-2.57,-10.9,5.7,0.342
CCc1cc(C(N)=S)ccn1 [Ethionamide],-2.77,-1,-3.96,0.506,2.57
CCN(CC)CCOc1ccc(C(=C(Cl)c2ccccc2)c2ccccc2)cc1 [Clomiphene (citrate)],-9.14,5.47,-4.03,-5.11,-16.4
CCCCC[C@](C)(O)/C=C/[C@@H]1[C@@H](C/C=C\CCCC(=O)O)[C@@H](O)C[C@H]1O [15(S)-15-methyl Prostaglandin F2α],1.12,0.545,22.8,1.43,5.47
CO/N=C(\C(=O)N[C@@H]1C(=O)N2C(C(=O)O)=C(COC(C)=O)CS[C@H]12)c1csc(N)n1 [Cefotaxime (sodium salt)],0.947,0.752,4.74,6.08,3.19

SMILES,difference in excitability [1],difference in startle response [2],difference in activity during first hour [3],difference in habituation to acoustic stimuli [4],difference [5]
Nc1ccc(S(N)(=O)=O)cc1 [Sulfanilamide],11.8,-3.25,6.97,-1.65,3.13
O=C(NCC1CCCCN1)c1cc(OCC(F)(F)F)ccc1OCC(F)(F)F (stereo not given) [Flecainide (acetate)],6.44,-12.4,-19.1,-11,-18.8
NC[C@@H](O)c1ccc(O)c(O)c1 [L-(-)-Norepinephrine (bitartrate hydrate)],5.69,-4.59,23,-6.22,6.76
CC(C)[C@H](N)C(=O)OCC(CO)OCn1cnc2c(=O)nc(N)[nH]c21 (stereo not given in full) [Valganciclovir (hydrochloride)],-0.104,2.52,-5.18,1.35,3.33
Cn1c(=O)c2nc[nH]c2n(C)c1=O [Theophylline],4.49,5.34,8.14,4.58,-0.54
NC1=NCC2c3ccccc3Cc3ccccc3N12 (stereo not given) [Epinastine (hydrochloride)],13,-2.41,14.1,4.49,7.56
CC[N+](C)(C)c1cccc(O)c1 [Edrophonium (chloride)],-0.775,-0.613,5.67,7.33,3.51
CC(C)(C)NCC(O)c1ccc(O)c(CO)c1 (stereo not given) [Salbutamol],8.67,1.17,20.7,-4.78,5.67
C=C1CC[C@H](O)C/C1=C/C=C1\CCC[C@]2(C)[C@@H]([C@H](C)/C=C/[C@H](C)C(C)C)CC[C@@H]12 [Vitamin D2],3.72,-5.12,3.16,2.67,8.48
CN(C)C(=O)c1cc2cnc(Nc3ccc(N4CCNCC4)cn3)nc2n1C1CCCC1,10.3,-7.97,2.64,-2.12,0.1
CCCC(CCC)C(=O)O [Valproic Acid (sodium salt)],1.2,1.47,-1.97,-8.1,3.32
O=c1[nH]c2ccccc2n1CCN1CCN(c2cccc(C(F)(F)F)c2)CC1 [Flibanserin],17.7,11.6,9.81,-4.3,-0.569
CN1CCN2c3ncccc3Cc3ccccc3C2C1 (stereo not given) [Mirtazapine],-3.43,3.21,17.5,-1.46,-7.5
C=C1/C(=C\C=C2/CCC[C@]3(C)[C@@H]([C@H](C)CCCC(C)(C)O)CC[C@@H]23)C[C@@H](O)C[C@@H]1O [Calcitriol],7.32,-3.08,-9.65,5.79,-3.39
CCCCCCOC(=O)CCC(=O)CN [Hexaminolevulinate (hydrochloride)],5.6,3.54,2.02,7.86,2.47
O=c1[nH]c(=O)n([C@H]2C[C@H](O)[C@@H](CO)O2)cc1C(F)(F)F [Trifluorothymidine],-0.163,-3.06,5.45,-4.69,1.93
C1N2CN3CN1CN(C2)C3 [Methenamine Hippurate],0.76,5.89,-3.94,9.62,2.94
Cc1nc(-c2ccc(OCC(C)C)c(C#N)c2)sc1C(=O)O [Febuxostat],-0.635,0.974,-3.02,3.9,5.26
CN1CCC[C@@H]1CCO[C@](C)(c1ccccc1)c1ccc(Cl)cc1 [Clemastine (fumarate)],26.5,-6.88,-0.468,-2.97,6.17
O=C1[C@@H]2[C@H]3CC[C@H](C3)[C@@H]2C(=O)N1C[C@@H]1CCCC[C@H]1CN1CCN(c2nsc3ccccc23)CC1 [Lurasidone],-9.91,6.61,-1.19,-11.8,-17
O=C(O)CSc1nnc(Br)n1-c1ccc(C2CC2)c2ccccc12 [Lesinurad],1.61,2.63,12.5,-0.00375,2.41
CC(C(=O)O)c1ccc(-c2ccccc2)c(F)c1 (racemic) [(±)-Flurbiprofen],17.6,-8.24,15,-6.69,-3.74
CCOC(=O)[C@H](CCc1ccccc1)N[C@@H](C)C(=O)N1Cc2cc(OC)c(OC)cc2C[C@H]1C(=O)O [Moexipril (hydrochloride)],11.9,-4.62,7.71,2.63,-1.21
